Measured values: PubChem BioAssay (NCI)
About 79,000 compounds went through this panel and 15% of them were active in at least one assay; those are over-represented in the sample as a whole. Calls of active or inactive are those of the source. Cut-off read from the data, not from the text of the source: active = growth inhibition above about 70%; inactive = the rest.

Columns and labels:
[1] = NCI Yeast Anticancer Drug Screen. Data for the wt1 strain (AID 149);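 note: 0% = growth of vehicle-treated wt1 cultures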; conditions: S. cerevisiae wt1 strain (SPY 50644) growth inhibition, stronger effect = higher value
How it was run: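 Vehicle-normalised growth inhibition; strain wt1; compound exposure.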

[2] = NCI Yeast Anticancer Drug Screen. Data for the rad50EPP+ strain (AID 151);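 note: 0% = growth of vehicle-treated control cultures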; conditions: S. cerevisiae rad50 mutant strain, stronger effect = higher value
How it was run: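 Yeast strain carrying rad50 alteration (rad50EPP+) exposed to compounds; growth inhibition measured relative to vehicle-treated controls.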

[3] = NCI Yeast Anticancer Drug Screen. Data for the mgt1 strain (AID 153); conditions: S. cerevisiae mgt1 mutant growth inhibition, stronger effect = higher value
How it was run: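 Yeast mgt1 strain (DNA repair/cell-cycle alteration panel) exposed to compounds; growth inhibition measured relative to vehicle-treated controls.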

[4] = NCI Yeast Anticancer Drug Screen. Data for the rad50 strain (AID 155);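 note: 0% = growth of vehicle-only cultures of the same strain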; conditions: S. cerevisiae rad50 strain growth inhibition, stronger effect = higher value
How it was run: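 A DNA repair-deficient yeast mutant serves as the test organism; compound-induced growth inhibition is calculated against vehicle-treated cells.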

[5] = NCI Yeast Anticancer Drug Screen. Data for the mec2-1 strain (AID 157); conditions: S. cerevisiae mec2-1 strain, stronger effect = higher value
How it was run: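 mec2-1 yeast strain, carrying an alteration in DNA damage repair or cell cycle control, was exposed to compounds; growth inhibition was measured relative to vehicle-treated controls.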

[6] = NCI Yeast Anticancer Drug Screen. Data for the rad14 strain (AID 159);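 note: 0% = growth of vehicle-treated control cultures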; conditions: S. cerevisiae rad14 strain growth inhibition, stronger effect = higher value
How it was run: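 Vehicle-treated cultures served as the baseline for growth inhibition of a DNA repair-mutant yeast strain exposed to each compound.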

[7] = NCI Yeast Anticancer Drug Screen. Data for the sgs1 mgt1 strain (AID 161);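 note: 0% = growth of cultures given vehicle only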; conditions: S. cerevisiae sgs1 mgt1 strain, stronger effect = higher value
How it was run: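 Compounds are added to genetically altered yeast, and growth is compared with cultures given vehicle alone to give percent inhibition.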

[8] = NCI Yeast Anticancer Drug Screen. Data for the CLN2oe strain (AID 163);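 note: 0% = growth of vehicle-only control cultures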; conditions: S. cerevisiae CLN2oe strain, stronger effect = higher value
How it was run: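 Yeast cells carrying a defined cell-cycle control alteration were exposed to test compounds. Growth inhibition was scored against vehicle-treated control cultures.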

[9] = NCI Yeast Anticancer Drug Screen. Data for the bub3 strain (AID 167); conditions: S. cerevisiae bub3 mutant strain, stronger effect = higher value
How it was run: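 Inhibition values come from growth of compound-treated mutant yeast normalised to vehicle-treated controls.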

[10] = NCI Yeast Anticancer Drug Screen. Data for the wt2 strain (AID 169);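 note: 0% = growth of vehicle-treated yeast cultures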; conditions: S. cerevisiae wt2 strain growth inhibition, stronger effect = higher value
How it was run: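 Yeast cells were exposed to test compounds, and growth inhibition was measured relative to vehicle-treated controls.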

[11] = NCI Yeast Anticancer Drug Screen. Data for the mlh1 strain (AID 171);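 note: 0% = growth of vehicle-treated control cultures of the same strain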; conditions: S. cerevisiae mlh1 strain growth inhibition, stronger effect = higher value
How it was run: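 Yeast carrying a defined genetic alteration in DNA damage repair or cell cycle control were exposed to test compounds. Growth inhibition was measured relative to vehicle-treated controls.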

[12] = NCI Yeast Anticancer Drug Screen. Data for the sgs1 strain (AID 173);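 note: 0% = growth of vehicle-only control cultures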; conditions: S. cerevisiae sgs1 mutant, stronger effect = higher value
How it was run: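 Yeast mutant strains carrying defined defects in DNA damage repair or cell cycle control were exposed to test compounds. Growth inhibition was scored against vehicle-treated controls.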

[13] = NCI Yeast Anticancer Drug Screen. Data for the mlh1 rad18 strain (AID 175); conditions: S. cerevisiae mlh1 rad18 strain growth inhibition, stronger effect = higher value
How it was run: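 Growth inhibition of the yeast strain was measured after compound exposure and expressed relative to vehicle-treated controls. The strain carries defined defects in DNA damage repair.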

[14] = NCI Yeast Anticancer Drug Screen. Data for the rad18 strain (AID 177); conditions: S. cerevisiae rad18 mutant growth inhibition, stronger effect = higher value
How it was run: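 Yeast carrying a defined DNA damage repair alteration were exposed to compounds. Growth inhibition was expressed relative to vehicle-treated controls.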

[15] = NCI Yeast Anticancer Drug Screen. Data for the cln2 rad14 strain (AID 165);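 note: 0% = growth equal to vehicle treated cultures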; conditions: S. cerevisiae cln2 rad14 strain, stronger effect = higher value
How it was run: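 Yeast carrying cln2 and rad14 alterations (cell cycle control and DNA damage repair) were exposed to compounds. Growth inhibition was measured against vehicle-treated controls.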

[16] = at 5.0 µM (retest, dose inferred, filed as 0.5)
[17] = at 50.0 µM (retest, dose inferred, filed as 5.0)

Measured: growth inhibition

COc1cc2c(cc1OC)[C@@H](Nc1ccc(C#N)cc1)C1COC(=O)[C@@H]1C2c1cc(OC)c(O)c(OC)c1 (stereo partly drawn)
inactive: [1]; at 1.2 µM -34% | [1]; at 3.7 µM -33% | [1]; at 11.0 µM -9% | [1]; at 33.0 µM 6% | [2]; at 1.2 µM -15% | [2]; at 3.7 µM -11% | [2]; at 11.0 µM -1% | [2]; at 33.0 µM 6% | [2]; at 100.0 µM 20% | [3]; at 1.2 µM -17% | [3]; at 3.7 µM -19% | [3]; at 11.0 µM 12% | [3]; at 33.0 µM 20% | [4]; at 1.2 µM 24% | [5]; at 1.2 µM -22% | [5]; at 3.7 µM 5% | [5]; [16] 11% | [5]; at 11.0 µM 15% | [6]; at 1.2 µM -12% | [6]; at 3.7 µM -8% | [6]; at 11.0 µM 0% | [6]; at 33.0 µM 22% | [7]; [16] 17% | [8]; at 1.2 µM -5% | [8]; at 3.7 µM 19% | [8]; at 11.0 µM 11% | [8]; at 33.0 µM 38% | [9]; at 1.2 µM -32% | [9]; at 3.7 µM -13% | [9]; [16] -54% | [9]; at 11.0 µM -22% | [9]; at 33.0 µM 15% | [10]; at 1.2 µM 6% | [10]; at 3.7 µM 17% | [10]; at 11.0 µM 46% | [11]; at 1.2 µM -3% | [11]; at 3.7 µM 9% | [11]; at 11.0 µM 16% | [11]; at 33.0 µM 33% | [12]; at 1.2 µM -20% | [12]; at 3.7 µM -14% | [12]; at 11.0 µM -2% | [12]; at 33.0 µM 39% | [13]; [16] 9% | [14]; at 1.2 µM -30% | [14]; at 3.7 µM -8% | [14]; at 11.0 µM -5% | [14]; at 33.0 µM 13%
active: [1]; at 100.0 µM 79% | [3]; at 100.0 µM 83% | [4]; at 3.7 µM 70% | [4]; [16] 88% | [4]; at 11.0 µM 90% | [4]; at 33.0 µM 93% | [4]; [17] 97% | [4]; at 50.0 µM 88% | [4]; at 100.0 µM 95% | [5]; at 33.0 µM 70% | [5]; [17] 98% | [5]; at 50.0 µM 91.5% | [5]; at 100.0 µM 91% | [6]; at 100.0 µM 81% | [7]; [17] 96% | [7]; at 50.0 µM 88% | [8]; at 100.0 µM 84% | [9]; [17] 95% | [9]; at 50.0 µM 89.2% | [9]; at 100.0 µM 78% | [10]; at 33.0 µM 90% | [10]; at 100.0 µM 93% | [11]; at 100.0 µM 81% | [12]; at 100.0 µM 85% | [13]; [17] 94% | [13]; at 50.0 µM 86.7% | [14]; at 100.0 µM 84%

O=[N+]([O-])c1cccc2nc3ccccc3c(NCCCN3CCCCC3)c12
inactive: [1]; at 1.2 µM 3% | [1]; at 3.7 µM 13% | [3]; at 1.2 µM 12% | [3]; at 3.7 µM 45% | [8]; at 1.2 µM -3% | [8]; at 3.7 µM 45% | [9]; at 1.2 µM -14% | [9]; at 3.7 µM 21% | [9]; [16] 22% | [10]; at 1.2 µM 1% | [10]; at 3.7 µM 39% | [11]; at 1.2 µM 10% | [11]; at 3.7 µM 50%
active: [1]; at 11.0 µM 80% | [1]; at 33.0 µM 96% | [1]; at 100.0 µM 97% | [2]; at 1.2 µM 83% | [2]; at 3.7 µM 96% | [2]; at 11.0 µM 98% | [2]; at 33.0 µM 98% | [2]; at 100.0 µM 99% | [3]; at 11.0 µM 94% | [3]; at 33.0 µM 98% | [3]; at 100.0 µM 99% | [4]; at 1.2 µM 71% | [4]; at 3.7 µM 89% | [4]; [16] 89% | [4]; at 11.0 µM 94% | [4]; at 33.0 µM 96% | [4]; [17] 98% | [4]; at 50.0 µM 96.7% | [4]; at 100.0 µM 97% | [5]; at 1.2 µM 73% | [5]; at 3.7 µM 94% | [5]; [16] 97% | [5]; at 11.0 µM 97% | [5]; at 33.0 µM 97% | [5]; [17] 99% | [5]; at 50.0 µM 98.2% | [5]; at 100.0 µM 98% | [6]; at 1.2 µM 98% | [6]; at 3.7 µM 98% | [6]; at 11.0 µM 98% | [6]; at 33.0 µM 99% | [6]; at 100.0 µM 98% | [7]; [16] 92% | [7]; [17] 98% | [7]; at 50.0 µM 97% | [8]; at 11.0 µM 89% | [8]; at 33.0 µM 95% | [8]; at 100.0 µM 98% | [15]; [16] 99% | [15]; [17] 99% | [15]; at 50.0 µM 97.5% | [9]; at 11.0 µM 90% | [9]; at 33.0 µM 97% | [9]; [17] 98% | [9]; at 50.0 µM 96.8% | [9]; at 100.0 µM 98% | [10]; at 11.0 µM 89% | [10]; at 33.0 µM 97% | [10]; at 100.0 µM 98% | [11]; at 11.0 µM 92% | [11]; at 33.0 µM 97% | [11]; at 100.0 µM 99% | [12]; at 1.2 µM 87% | [12]; at 3.7 µM 93% | [12]; at 11.0 µM 95% | [12]; at 33.0 µM 98% | [12]; at 100.0 µM 98% | [13]; [16] 97% | [13]; [17] 99% | [13]; at 50.0 µM 98%
